Values without a mark were called inactive. Calls of active or inactive are those of the source. Rule as the data show it, unless noted: active = inhibition above about 30%; inactive = the rest.
Legend:
[1] = target: Nuclear receptor coactivator 3 (Homo sapiens) (UniProt Q9Y6Q9); experiment: SRC3 coactivator transcriptional activity inhibitors, confirmation, cell-based, luminescence, quadruplicate (AID 588792;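 active = mean inhibition over 43.08%, the solvent-only control mean plus 3 SD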;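 also: 0% = DMSO treated cells and 100% = gossypol at 36 µM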); details: HEK293 GAL4-SRC3 luciferase reporter, at 3.6 µM, active compounds read high
[2] = tested on: transactivating tegument protein VP16 (Human herpesvirus 1), Gal4-VP16 luciferase reporter; experiment: VP16 transactivation inhibitors, counter-screen for SRC3 inhibitor project, cell-based, luminescence, high throughput (AID 588794); details: mammalian cells, VP16-driven luciferase reporter luminescence; at 3.6 µM; active compounds read high

Sequence of Nuclear receptor coactivator 3 (Homo sapiens) (Q9Y6Q9 whole entry, looked up, the tested form may be a part): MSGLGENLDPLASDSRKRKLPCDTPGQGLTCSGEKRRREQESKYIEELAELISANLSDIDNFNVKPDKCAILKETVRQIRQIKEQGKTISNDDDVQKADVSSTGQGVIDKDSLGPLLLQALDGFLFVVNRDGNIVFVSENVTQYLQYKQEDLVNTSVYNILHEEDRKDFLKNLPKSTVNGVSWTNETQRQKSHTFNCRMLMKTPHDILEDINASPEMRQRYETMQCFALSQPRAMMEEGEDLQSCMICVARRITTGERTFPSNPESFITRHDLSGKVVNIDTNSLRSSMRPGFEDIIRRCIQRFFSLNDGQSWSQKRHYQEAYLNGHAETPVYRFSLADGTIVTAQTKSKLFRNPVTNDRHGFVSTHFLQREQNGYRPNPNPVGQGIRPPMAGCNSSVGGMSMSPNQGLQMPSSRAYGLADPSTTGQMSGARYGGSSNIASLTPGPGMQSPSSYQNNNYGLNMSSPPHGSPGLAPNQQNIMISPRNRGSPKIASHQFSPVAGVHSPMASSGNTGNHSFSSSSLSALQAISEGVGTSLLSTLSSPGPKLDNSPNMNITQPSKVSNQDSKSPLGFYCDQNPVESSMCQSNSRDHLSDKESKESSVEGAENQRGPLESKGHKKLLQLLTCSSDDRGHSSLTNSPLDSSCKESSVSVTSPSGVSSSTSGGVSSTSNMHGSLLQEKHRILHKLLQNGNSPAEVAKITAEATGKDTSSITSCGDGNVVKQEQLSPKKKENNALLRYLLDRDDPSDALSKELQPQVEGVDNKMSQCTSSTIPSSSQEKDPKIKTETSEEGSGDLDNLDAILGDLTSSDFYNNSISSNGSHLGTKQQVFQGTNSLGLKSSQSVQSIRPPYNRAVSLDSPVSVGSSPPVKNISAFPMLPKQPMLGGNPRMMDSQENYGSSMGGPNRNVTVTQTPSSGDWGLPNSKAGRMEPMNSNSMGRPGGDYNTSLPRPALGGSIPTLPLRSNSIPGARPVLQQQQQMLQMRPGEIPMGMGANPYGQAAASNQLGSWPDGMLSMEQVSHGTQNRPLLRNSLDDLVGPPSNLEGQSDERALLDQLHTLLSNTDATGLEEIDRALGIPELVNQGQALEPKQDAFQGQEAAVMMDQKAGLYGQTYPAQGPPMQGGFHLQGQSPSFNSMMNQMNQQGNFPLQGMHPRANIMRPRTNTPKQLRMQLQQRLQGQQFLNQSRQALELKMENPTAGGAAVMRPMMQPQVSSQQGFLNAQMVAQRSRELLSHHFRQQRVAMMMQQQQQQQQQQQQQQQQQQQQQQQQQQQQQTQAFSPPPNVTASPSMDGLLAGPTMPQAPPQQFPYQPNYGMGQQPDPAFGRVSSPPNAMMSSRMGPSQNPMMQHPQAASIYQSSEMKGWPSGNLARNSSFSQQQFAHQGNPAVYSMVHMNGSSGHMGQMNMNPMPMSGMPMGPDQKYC

Compound | inhibition [1] | inhibition [2]
COCC(C)NS(=O)(=O)c1ccc(C(=O)NC(Cc2ccccc2)c2ccccc2)cc1 (configuration not stated) | 17.7% | 0.32%
CN1C(=O)C2(C(C#N)=C(N)N(c3cc(Cl)cc(Cl)c3)C3=C2C(=O)CC(C)(C)C3)c2ccccc21 (configuration not stated) | 46.5% (active) | 25.6%
CC1(C)CC(=O)C=C(C#CC2(O)CCCCC2)C1 | 19% | 1.31%
O=[N+]([O-])c1ccc(N=Nc2c(Cl)cc(O)cc2Cl)cc1 | 13.9% | 66% (active)
CC(=O)Nc1ccc(S(=O)(=O)Oc2ccccc2N2CCCCC2)cc1 | -3.48% | 0.67%
Cc1[nH]n(C)c(=O)c1N=Nc1ccc(S(C)(=O)=O)cc1 | 8.44% | -1.15%
COc1cccc(CNC(=O)c2cc3c(c(-c4cccc(-c5cccc(C#N)c5)c4)n2)[C@H](CCO)N(S(=O)C(C)(C)C)C3)c1 (some centres not stated) | -23% | 0.36%
CC1CN(Cc2ccccc2)c2nc3c(c(=O)n(CC(N)=O)c(=O)n3C)n2C1 (configuration not stated) | 0.26% | -4.77%
O=[N+]([O-])c1cc(S(=O)(=O)NCCN2CCOCC2)ccc1Sc1nnnn1-c1ccccc1 | 12.9% | -10.3%
CN1CCN(S(=O)(=O)c2cccc(C(=O)N(C)CC(=O)Nc3ccc(Cl)c(Cl)c3)c2)CC1 | 21% | 17.9%
COc1ccc2c(c1)CCc1cnc(N)nc1-2 | 20% | 10.4%
CC(C(=O)N1c2ccccc2Sc2ccccc21)n1nnc(-c2cccs2)n1 (configuration not stated) | 2.33% | 6.84%
COc1cccc(/C=N/NC(=O)CNC(=O)C(c2ccccc2)c2ccccc2)c1O | 17.2% | 20.7%
COC(=O)c1ccccc1-c1ccc(C(c2c(C)[nH][nH]c2=O)c2c(C)[nH][nH]c2=O)o1 | 22.8% | -7.34%
C#CCN(C[C@@H]1[C@@H](OC(=O)NCc2ccccc2F)[C@@H](OC(=O)NCc2ccccc2F)Cn2c(=O)ccc(=O)n21)S(=O)(=O)c1ccc(C)cc1 | -2.92% | 24.2%
CCCC(=O)NC(c1ccc2c(c1)OCO2)c1cc(Cl)c2cccnc2c1O (configuration not stated) | 40.7% | 25.3%

Compound | inhibition [1] | inhibition [2]
Cc1ccccc1NC(=O)C(=Cc1ccc(C(=O)O)cc1)C(=O)Nc1ccccc1C | 27.8% | 43.2% (active)
CCc1ccc(/C=C/c2c([N+](=O)[O-])c(=O)n(C)c(=O)n2C)cc1 | 39.7% | 41.3% (active)
CC(=O)Nc1ccc(OCC(O)Cn2c3ccccc3c3ccccc32)c(C)c1 (configuration not stated) | -0.56% | -0.54%
Clc1ccc(C[n+]2cc(-c3ccccc3)n3c2CCCCC3)c(Cl)c1 | 22.4% | 46.7% (active)
COC(=O)Cc1[nH]n(-c2nc3ccccc3s2)c(=O)c1C(C)=Nc1ccc(C)cc1 | 90.5% (active) | 87.1% (active)
COc1cc(C=CC(=O)c2ccccc2)cc(OC)c1OC | 28.4% | 30.1% (active)
C=C(C)COc1ccc(-c2[nH]ncc2-c2ccc(OC)cc2)c(O)c1 | 7.89% | 14.5%
Cc1[nH]nc(-c2ccc(O)cc2O)c1Oc1ccccc1 | 3.77% | 10.3%
CCOC(=O)c1c(C)[nH]c(C)c1C(=O)COC(=O)/C=C/c1cccc(Cl)c1 | -3.47% | -1.23%
Cn1c(=O)n(C)c2cc(NS(=O)(=O)c3ccc(C(C)(C)C)cc3)ccc21 | 16.6% | 14.9%
CO[C@@]12[C@@H]3N[C@@H]3CN1C1=C(C(=O)C(N)=C(C)C1=O)[C@@H]2COC(N)=O | 35.1% | 22%
CN1CCN(Cc2cc(COCc3ccccc3)c3cccnc3c2O)CC1 | 20.5% | 31% (active)
Cc1cccc(Nc2nc(-c3c(C)nc4ccccn34)cs2)c1 | 19.1% | 24.4%
COc1ccc(C(Cl)=C(C=O)c2ccc(OC)c(OC)c2)cc1OC | 22.3% | -10.7%
CCc1c(C)nc2ncnn2c1NCCc1ccc(Cl)cc1 | 23.3% | 25.9%
